Source: PubChem (several laboratories)
Only some compounds are listed: those with a hit (about 3.9% of all), similar ones and a draw of the others.
AHR activator = AHR activators, primary screen, cell-based, luminescence, luciferase reporter, human; AHR-responsive luciferase reporter cells; activation, % at 5 µM; actives 2.5% (n = 320,000); AID 2796, 2010; in the data active = activation above about 47%
Target sequence (P35869 whole entry, looked up): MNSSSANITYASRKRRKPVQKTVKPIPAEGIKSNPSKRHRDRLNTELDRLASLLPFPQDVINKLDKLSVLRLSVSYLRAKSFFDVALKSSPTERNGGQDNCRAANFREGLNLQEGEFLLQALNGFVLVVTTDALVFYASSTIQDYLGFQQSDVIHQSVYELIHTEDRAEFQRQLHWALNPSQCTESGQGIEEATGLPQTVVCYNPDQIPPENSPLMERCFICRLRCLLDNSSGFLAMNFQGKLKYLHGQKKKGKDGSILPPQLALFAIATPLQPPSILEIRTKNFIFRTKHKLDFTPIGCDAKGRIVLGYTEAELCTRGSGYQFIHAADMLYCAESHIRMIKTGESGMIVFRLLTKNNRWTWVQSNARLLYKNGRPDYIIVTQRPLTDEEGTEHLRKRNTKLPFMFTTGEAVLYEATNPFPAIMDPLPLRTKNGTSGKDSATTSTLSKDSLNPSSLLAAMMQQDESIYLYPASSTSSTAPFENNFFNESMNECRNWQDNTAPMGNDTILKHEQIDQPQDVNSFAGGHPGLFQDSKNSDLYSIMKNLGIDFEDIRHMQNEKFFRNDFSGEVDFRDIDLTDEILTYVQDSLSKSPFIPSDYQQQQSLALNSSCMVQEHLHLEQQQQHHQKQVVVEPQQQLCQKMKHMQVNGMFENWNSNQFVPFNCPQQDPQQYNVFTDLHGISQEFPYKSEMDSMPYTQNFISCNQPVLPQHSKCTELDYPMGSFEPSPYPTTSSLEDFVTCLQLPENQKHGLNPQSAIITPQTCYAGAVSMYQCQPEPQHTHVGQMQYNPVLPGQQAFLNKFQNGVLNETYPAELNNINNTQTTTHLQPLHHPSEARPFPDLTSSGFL
HGIII-sPLA2 inh = human group III sPLA2 inhibitors, primary screen, biochemical, QFRET, BODIPY PC-A2 liposome substrate; Group 3 secretory phospholipase A2 (Homo sapiens), Q9NZ20; QFRET BODIPY PC-A2 liposome hydrolysis, fluorescence; inhibition, % at 12.2 µM; actives 0.56% (n = 370,000);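 active = inhibition above mean plus 3 SD of compounds lying within the high and low control bounds, cut at about 19% in these data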
HIF act = HIF pathway transcriptional activators, primary screen, cell-based, U2OS HRE-luciferase, luminescence; actives 0.32% (n = 300,000); AID 1910, 2009; U2OS HRE-luciferase reporter; normalized: DMSO 0%, desferrioxamine 100%; activation, % at 7.5 µM (by protocol);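 active = mean activation of at least 10% of the iron chelator positive control signal, with at least half of replicates also reaching 10%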
PLCb3 inh = human PLC-beta3 inhibitors, primary screen, biochemical, fluorescence; 1-phosphatidylinositol 4,5-bisphosphate phosphodiesterase beta-3 (Homo sapiens), Q01970; Purified PLC-beta3, fluorogenic substrate; inhibition, % at 12.2 µM; actives 0.18% (n = 370,000); AID 720704, 2013; in the data active = inhibition above about 11%
Yeast superoxide = reduction of superoxide in aged yeast, primary screen, HTS. S. cerevisiae aged cells, superoxide DHE fluorescence; hits give low values. superoxide response (% of plate mean), % at 10 µM. actives 0.18% (n = 330,000). AID 2690, 2010;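 active = superoxide response under a set limit, about three screen SD below normal, cut at about 65% in these data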;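 note: yeast aged for seven days with compound at 30 °C before DHE staining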
PLCg1 inh = PLC-gamma1 enzyme inhibitors, primary screen, biochemical, fluorescence, purified enzyme; actives 0.84% (n = 370,000); 1-phosphatidylinositol 4,5-bisphosphate phosphodiesterase gamma-1 (Homo sapiens), P19174; fluorogenic substrate; inhibition, % at 12.2 µM; AID 720700, 2013; in the data active = inhibition above about 9.5%
Of the large screens only hits and unclear results are named; the others gave an inactive call.

Cc1sc2nc(-c3ccccn3)[nH]c(=O)c2c1-c1ccccc1	none (no result: HIF act)
CC(=O)N1c2ccccc2C(C)=NCC1C(=O)NC1CCCCC1 (configuration not stated)	none (no result: AHR activator, HIF act, Yeast superoxide)
COc1ccc(OCC(=O)N/N=C(\C)c2ccc(-n3ccnc3)cc2)cc1	AHR activator 55.1
COc1ccc(N2CCN(CCCNC(=O)Cn3c(=O)c4cccn4c4cccnc43)CC2)c(OC)c1	none (no result: AHR activator, HIF act, Yeast superoxide)
CCOC(=O)c1[nH]c2cc3c(cc2c1NC(=O)CN1CCCC1)OCO3	AHR activator 58
Brc1ccc(-c2cn3nc4c(nc3n2)CCCC4)cc1	none
COc1ccc2ccccc2c1C=NNC(=O)c1cc(-c2ccc(C)c(C)c2)n[nH]1	none (no result: AHR activator, HIF act, Yeast superoxide)
Cc1cc(C)cc(NC(=S)NC(=O)C2CC2)c1	AHR activator 58.1
O=C(NCn1cnccc1=O)c1ccccc1	none
CC(=O)Nc1ccc(Nc2nc(C)c([N+](=O)[O-])c(Nc3ccc(NC(C)=O)cc3)n2)cc1	HIF act 468.7
COc1ccc(C(=O)Nc2ccc3[nH]ccc3c2)cc1	none
O=C1CCC(NC(=O)Cc2ccccc2)C(=O)N1 (configuration not stated)	none (no result: AHR activator, HIF act, Yeast superoxide)
CC(=O)Nc1cc2nn(-c3ccccc3)nc2cc1Cl	AHR activator 56.7
COc1ccc2[nH]c3c(=O)n(CCN4CCOCC4)cnc3c2c1	none
Cc1cc(NC(=O)C2CCCC2)n(-c2nc3ccccc3[nH]2)n1	PLCg1 inh 10.8
O=C(C=Cc1ccccc1Cl)c1ccccc1	none (no result: AHR activator, HIF act, Yeast superoxide)
COC(=O)c1nc(NC(=S)NC(=O)c2cccs2)sc1C	none
C[C@H]1COC(=O)[C@@H](CC(=O)OC(C)(C)C)C/C=C\C[C@H](CC(=O)NCCO)C(=O)N1	none (no result: HIF act)
CC(=O)N1CCOc2ccc(S(=O)(=O)N3CCC(C(=O)NCc4ccc(F)cc4)CC3)cc21	none
O=[N+]([O-])c1cccc2ccc(/C=C/c3ccc(Cl)cc3)nc12	AHR activator 62
Cn1c(-c2ccccc2)c(/C=N/NC(=O)c2cccnc2)c2ccccc21	AHR activator 59.1
COc1ccc(C)cc1-n1c(SCC(=O)NCC2CCCO2)nc2c([nH]c3ccccc32)c1=O (configuration not stated)	AHR activator 67
COc1ccccc1C(=O)NC(C)c1ccc(-n2ccnc2)cc1 (configuration not stated)	AHR activator 60.3
CC(=O)Nc1cccc(NC(=O)Nc2cccc(F)c2)c1	AHR activator 49
Brc1ccc(Oc2nsnc2N2CCOCC2)cc1	AHR activator 56
CCCCNc1nnc(SCC(=O)c2c[nH]c3ccccc23)s1	AHR activator 57
CSc1ccccc1NC(=O)C(=O)c1c[nH]c2ccccc12	AHR activator 48.4
O=C(N/N=C/c1ccc2c(c1)OCO2)c1cccnc1	AHR activator 55
CCCc1cc(=O)oc2cc3occ(C)c3cc12	AHR activator 47.4
O=C(N/N=C/c1cc(Br)ccc1O)C(=O)Nc1ccccc1OC(F)(F)C(F)F	HIF act 12
Nn1cnnc1N/N=C/c1ccccc1C(F)(F)F	none
COC(=O)Oc1nsnc1N1CCOCC1	none (no result: HIF act)
Cc1ccn2cc(-c3ccc(Br)cc3)nc2c1	AHR activator 74
COc1ccccc1NS(=O)(=O)c1cccc(C(=O)N/N=C(\C)c2ccc(-n3ccnc3)cc2)c1	AHR activator 66.8
Brc1ccc(-c2cn3c(n2)SCC3)cc1	none
Cc1cc(N)n2ncc(-c3ccccc3)c2n1	AHR activator 61
O=C(NNC(=S)NC1CCCCC1)c1cccs1	none
N#CC(C#N)=C1NC2(CCCCC2)Cc2ccccc21	none
O=C(N/N=C/c1cc2c(c([N+](=O)[O-])c1)OCO2)c1ccncc1	AHR activator 61
COc1ccc(Cl)c2c1[nH]c1nc(SCc3ccccn3)nnc12	AHR activator 59
Cc1ccc(-c2nc(Nc3ccc(O)cc3)c3ccccc3n2)cc1	AHR activator 54
CCS(=O)(=O)Nc1cccc(-c2nc3cccnc3s2)c1	AHR activator 76
C[C@@H]1COC(=O)[C@@H](CC(=O)OC(C)(C)C)C/C=C\C[C@H](CC(=O)N(CCO)Cc2ccccc2)C(=O)N1	none (no result: HIF act)
CCOc1ccc(N(CC(=O)Nc2ccc(C)c(C)c2)S(C)(=O)=O)cc1	AHR activator 52
COc1ccc(Cn2cc(CN3[C@H](C)COc4cc(Br)ccc4S3(=O)=O)nn2)cc1	none (no result: AHR activator, HIF act, Yeast superoxide)
O=C(NCCN1CCN(Cc2ccccc2)CC1)C1c2ccccc2C(=O)N2CCc3ccccc3C12 (configuration not stated)	none
CC(=O)c1ccc2c3c(ccc([N+](=O)[O-])c13)CC2	none (no result: AHR activator, HIF act, Yeast superoxide)
CC1(C)Cc2c(sc3nc(-c4cccs4)n(N)c(=O)c23)CO1	AHR activator 73.5
Clc1ccc(OCc2cn3cccnc3n2)c2ncccc12	none (no result: AHR activator, Yeast superoxide)
Nc1nc(N)c(C=Nc2ccc(Br)cc2)c(Nc2ccc(Br)cc2)n1	AHR activator 99.4
Cc1cccc(N/N=C/c2ccccc2O)c1	AHR activator 65.0
Cn1nc(C(=O)NCC2COc3ccccc3O2)c2ccccc2c1=O (configuration not stated)	none (no result: HIF act)
CCc1nnc2n1N=C(c1ccc(Br)cc1)CS2	none
O=C(NCCCN1CCCC1=O)c1sc2ccccc2c1Cl	none
Cc1ccc(C2CC(c3cccs3)=NN2C(=O)CSc2nc3ccccc3o2)cc1 (configuration not stated)	AHR activator 75
COc1ccc(CNC(=O)CCS(=O)(=O)c2ccc3c(c2)oc(=O)n3C)cc1	none
COc1ccccc1-c1cc(C(F)(F)F)nc(S(=O)(=O)CCCC(=O)Nc2cc(C)on2)n1	none
Cc1ccc2c(c1)C(=NC1CCCCC1)c1cc3ccccc3nc1-2	none
COc1ccc(NC(=O)N2CCC(c3nc(-c4cccs4)no3)CC2)cc1	AHR activator 60
COc1ccc(C2=NN(C(=O)CCC(=O)O)C(c3ccccc3F)C2)cc1 (configuration not stated)	none
COc1ccc(CN2CCC(CNC(=O)Nc3ccc(C)c(F)c3)CC2)cc1	none (no result: AHR activator, HIF act, Yeast superoxide)
COc1ccc(-c2cc(-c3ccc(Br)cc3)nc3ncnn23)cc1OC	AHR activator 53.9
CCOc1ccc(OCC)c(NC(=O)CN(c2ccc(C)cc2)S(=O)(=O)c2c(C)noc2C)c1	AHR activator 62
